# Screening data: PubChem, several laboratories
# Shown are actives, neighbours in structure and some others; about 5.9% of the full set was active somewhere.
# ABHD5-PLIN5 inh: blocks binding of human ABHD5 to perilipin-5; Q00G26+Q8WTS1; inhibition, % at 4 µM; AID 602281; 360,000 compounds, 0.78% hits; Split G. princeps luciferase complementation, luminescence, 4 h;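 active = inhibition above the mean inhibition across every tested compound plus 3 SD, cut at about 22% in these data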
# Rtt109 HAT inh: inhibitors of Candida albicans Rtt109/Vps75 histone acetyltransferase | Q5AAJ8 | inhibition, % at 34.9 µM | purified Rtt109/Vps75, ThioGlo CoA-SH fluorescence, 4 h | AID 540336 | 330,000 compounds, 0.16% hits;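 active = inhibition of at least 50% in every replicate; inconclusive = best replicate reaches 50% inhibition but some replicates fall short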
# rCAG binder: molecules binding r(CAG) RNA repeats. r(CAG) RNA repeat, TO-PRO-1 dye displacement fluorescence. 370,000 compounds, 1.3% hits. inhibition, % at 3 µM;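 active = inhibition above the plate cutoff, the mean of all test compounds on that plate plus 3 SD, cut at about 35% in these data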;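 note: higher means more dye released from RNA so lower well fluorescence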
# ALR H2O2 inh: inhibitors of human sulfhydryl oxidase ALR; P55789; inhibition, % (no concentration beside the values); 290,000 compounds, 3.8% hits; purified ALR, DTT oxidation, H2O2 HRP-luminol luminescence;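 active = mean replicate inhibition above about 79%, with every replicate also reaching it, limit read from the data; inconclusive = only one of the two criteria met; inactive = mean below limit and not every replicate reaching it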
# Target sequence (P55789 whole entry, looked up): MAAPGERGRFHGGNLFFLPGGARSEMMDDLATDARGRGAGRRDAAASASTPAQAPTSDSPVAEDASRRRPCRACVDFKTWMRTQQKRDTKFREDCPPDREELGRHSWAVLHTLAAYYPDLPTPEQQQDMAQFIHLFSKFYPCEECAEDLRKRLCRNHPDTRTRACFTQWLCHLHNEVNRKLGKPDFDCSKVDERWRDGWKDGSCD
# LANA-H2A inh: blocks KSHV LANA binding to histone H2A/H2B; Q9QR71; cell-free LANA-H2A/H2B peptide, fluorescence polarization; inhibition, % (test concentration not listed); 320,000 compounds, 0.6% hits; AID 2629; in the data active = inhibition mostly above about 10%, no sharp cut-off; inactive = mostly below about 6.7%
# PRMT1 FP inh: blocks human protein arginine methyltransferase 1 | AID 652257 | 370,000 compounds, 1.3% hits | recombinant PRMT1, activity-based probe fluorescence polarization | Q99873 | inhibition, % at 2.79 µM;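 active = inhibition above about 21% made by adding two undisclosed values, limit read from the data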
# ABHD5-PLIN5 conf: ABHD5-PLIN5 interaction inhibition, confirmed; shares compounds with ABHD5-PLIN5 inh; biochemical ABHD5-PLIN5 interaction, luminescence; inhibition, % at 4 µM; 2,200 compounds, 67% hits; in the data active = inhibition above about 23%
# HNF4 split-luc: HNF4 split-luciferase signal hit, counter-screen; shares compounds with ABHD5-PLIN5 inh; HNF4 dimerization, luminescence, biochemical; inhibition, % at 4 µM; 2,200 compounds, 77% hits; AID 651674;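 active = mean inhibition across replicate wells exceeding the computed hit threshold, cut at about 13% in these data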;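 note: light from luciferase halves that rejoin when HNF4 fusion proteins dimerize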
# Numbers stand for hits; i = inactive; ? = inconclusive; nt = not tested or not shown.
SMILES,ABHD5-PLIN5 inh,Rtt109 HAT inh,rCAG binder,ALR H2O2 inh,LANA-H2A inh,PRMT1 FP inh,ABHD5-PLIN5 conf,HNF4 split-luc
CC1(C)CC(=O)C(C(C2=C(O)CC(C)(C)CC2=O)c2cccs2)C(=O)C1 (stereo not drawn),40.6,i,nt,nt,nt,nt,64.3,68.5
O=C(c1cc(-c2ccco2)nc2ccccc12)N1CCN(Cc2ccccc2)CC1,i,i,i,nt,i,i,nt,nt
CC(=O)Oc1ccc(-c2cc3ccccc3oc2=O)cc1,i,i,i,i,i,i,nt,nt
COC(=O)C1=C(C)N(Cc2ccccc2C(F)(F)F)C(=NCc2ccc(C(F)(F)F)cc2)NC1c1ccc(Cl)cc1 (stereo not drawn),nt,nt,i,nt,nt,i,nt,nt
O=C1CC(N2CCN(Cc3ccccc3)CC2)C(=O)N1 (stereo not drawn),i,i,i,i,i,i,nt,nt
COc1ccc(C=C(C(C)=O)C(=O)c2ccccc2)cc1,40,nt,i,nt,nt,i,52,43
O=C(c1cccc(NS(=O)(=O)c2ccc(Br)cc2)c1)N1CCCCC1,i,i,i,i,i,i,nt,nt
Cc1ccnc(NC(=S)NC(=O)/C=C/c2ccco2)c1,23.5,i,i,i,i,23.3,i,i
Cc1ccc(-n2cc(-c3ccccc3)c3c(N4CCN(C)CC4)ncnc32)cc1,24,i,i,i,i,i,i,i
COC(=O)c1cc2c(c3c4cc(C)ccc4n(S(=O)(=O)c4ccc(OC)cc4)c13)C(=O)N(Cc1ccccc1)C2,nt,nt,i,nt,nt,i,nt,nt
COc1ccc(CC(=O)n2[nH]c(=O)cc(C)c2=O)cc1OC,42,i,i,nt,i,i,65,87
CC(C)[C@@H]1CN=C(N)N1C[C@@H]1CCCN1C[C@H](C)N1C[C@@H](Cc2ccccc2)N(CCc2ccc(Cl)c(Cl)c2)C1=N,i,i,nt,nt,nt,nt,nt,nt
N#Cc1ccc(OCCCN2CCC(C(O)(C3=CCCC3)c3ccccc3)CC2)cc1 (stereo not drawn),nt,nt,i,nt,nt,i,nt,nt
O=C(/C=C\c1ccc(-c2ccccc2)o1)c1ccccc1,38.0,i,i,nt,i,26.0,67.5,90.3
CS(=O)(=O)N1CCCCC1c1cc(C(=O)Nc2cccc3c2CCCC3)no1 (stereo not drawn),i,nt,i,nt,nt,i,nt,nt
O=C(/C=C/c1ccccc1)c1ccccc1,35.0,i,i,nt,i,i,82.0,75.7
O=C(NCCC1=CCCCC1)c1cnc2n(c1=O)CCS2,i,i,i,i,i,i,nt,nt
N#Cc1ccc(OC[C@@H](O)CN2CCC(C(O)(c3ccccc3)c3ccccc3)CC2)cc1,nt,nt,i,nt,nt,i,nt,nt
Cc1nnc(SCC(=O)Nc2ccc(Br)cc2)n(N)c1=O,i,i,i,i,i,i,nt,nt
O=C1Nc2ccccc2C1=Nc1cccc(Cl)c1,78,i,i,i,i,i,i,i
O=C(O)C(C(=O)/C=C/c1ccco1)=C1SCCS1,45,i,i,i,i,i,i,31
CCOC(=O)N[C@H](C(=O)N1CCC[C@H]1C(=O)NCc1ccccc1)C(C)C,nt,nt,i,nt,nt,i,nt,nt
CC(=O)Nc1ccc(S(=O)(=O)N2c3ccc(F)cc3CCC2C)cc1 (stereo not drawn),27,i,i,i,i,i,46,i
CC(NC(=O)/C=C/c1ccco1)c1nc2ccccc2n1Cc1ccccc1F (stereo not drawn),35,i,i,i,i,i,i,i
Cc1ccc(-c2cc(C(=O)NCc3ccco3)c3ccccc3n2)s1,35,i,i,i,i,i,i,16
SMILES,ABHD5-PLIN5 inh,Rtt109 HAT inh,rCAG binder,ALR H2O2 inh,LANA-H2A inh,PRMT1 FP inh,ABHD5-PLIN5 conf,HNF4 split-luc
O=C(c1cc(C2CC2)on1)N(C1CCCCC1)C1CCCCC1,nt,nt,i,nt,nt,i,nt,nt
COc1cc(/C=C/[N+](=O)[O-])ccc1OC(=O)/C=C/c1ccc(F)cc1,30,i,i,i,i,i,49,73
CCCCNC(=O)C[C@H]1C[C@@]2(C(=O)OC)C(=C[C@H](COCc3ccccc3)O[C@@H]2C)N(CCC2=CCCCC2)C1=O,nt,nt,i,nt,nt,i,nt,nt
CC(C)c1ccc(/C=C(\c2nc3ccccc3[nH]2)S(=O)(=O)c2ccccc2)cc1,75.4,i,i,i,i,i,89.8,71.5
COc1ccc(CCNC(=O)/C=C/c2ccc3ccccc3n2)cc1OC,25,i,i,i,i,i,32,18
CCCCn1c(=O)n(CC(=O)Nc2ccc(C)c(Cl)c2)c(=O)c2c1ncn2Cc1ccco1,36,i,i,i,i,i,26,i
COc1ccc(CSc2nnc(SCC(=O)Nc3ccc4c(c3)OCO4)s2)cc1,nt,nt,i,nt,nt,i,nt,nt
